{"source": "PubChem BioAssay AID435005", "about": "(Broad Institute, 2010)", "note": "Screen size: about 300,000 compounds; about 2,400 (0.8%) were called active. The sample holds actives, similar compounds and a random draw of the others, so the mix is not that of the screen.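 The calls were made as follows: active = Every replicate reaches about 75%, or at least half do and their mean reaches it too (limit read from the data); inconclusive = At least half of replicates reach the limit but their mean does not; inactive = Under half of replicates reach the limit.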"}
{"assay": "INS-1E beta cell survival under cytokines – luminescence, primary screen (AID 435005);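 also: 0% = cytokine-treated negative control wells and 100% = positive control rescue; higher means more ATP so stronger rescue from cytokine killing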", "conditions": "INS-1E cytokine-induced death, ATP luminescence, 48 h; active compounds read high; percent of positive-control rescue, neutral wells zero; concentration not given here"}
{"smiles": "COc1ccc(C)cc1S(=O)(=O)N1CCN(S(=O)(=O)c2cc(C(=O)O)ccc2C)CC1", "protection from apoptosis": "-3.1% (inactive)"}
{"smiles": "Oc1c(CN2CCN(c3ccc(F)cc3)CC2)cc(Cl)c2cccnc12", "protection from apoptosis": "111% (active)"}
{"smiles": "C=CC(COCc1ccccc1)N(CC(=O)OC)S(=O)(=O)c1cc(Br)ccc1OC", "note": "(centres undefined)", "protection from apoptosis": "1.07% (inactive)"}
{"smiles": "CC[C@H]1CN2CCc3cc(OC)c(OC)cc3[C@@H]2C[C@@H]1C[C@H]1NCCc2cc(OC)c(OC)cc21", "protection from apoptosis": "81.8% (active)"}
{"smiles": "O=C(NCCc1ccco1)c1ccc(OCc2cn3ccccc3n2)cc1", "protection from apoptosis": "1.94% (inactive)"}
{"smiles": "COc1c(O)ccc2c1CN1CCc3cc4c(cc3C1C2)OCO4", "note": "(centres undefined)", "protection from apoptosis": "-2.11% (inactive)"}
{"smiles": "Cc1cc(C)nc(N/N=C/c2c(CO)cnc(C)c2O)n1", "protection from apoptosis": "-3.01% (inactive)"}
{"smiles": "Cc1noc(C)c1NC(=O)Nc1cccc2c1O[C@H](CN(C)S(=O)(=O)c1c(C)noc1C)[C@@H](C)CN([C@H](C)CO)C2=O", "protection from apoptosis": "1.37% (inactive)"}
{"smiles": "CC(=O)c1ccc(NC(=O)CSc2nc3ccccc3c(=O)n2CCCN2CCOCC2)cc1", "protection from apoptosis": "-12.1% (inactive)"}
{"smiles": "Nn1c(SCC(=O)NC2CCCc3ccccc32)nnc1C1CC1", "note": "(centres undefined)", "protection from apoptosis": "-5.42% (inactive)"}
{"smiles": "Oc1ccc2ccccc2c1N=Nc1nccs1", "protection from apoptosis": "83.9% (active)"}
{"smiles": "NS(=O)(=O)c1ccc(CNC(=O)c2cccc(S(=O)(=O)N3CCc4ccccc43)c2)cc1", "protection from apoptosis": "1.37% (inactive)"}
{"smiles": "Cc1c(Cl)c([N+](=O)[O-])nn1CCCC(=O)Nc1cc(Cl)ccc1Cl", "protection from apoptosis": "5.23% (inactive)"}
{"smiles": "CCOC(=O)C1=C(CN2CCc3ccccc32)NC(=O)NC1c1ccc(Cl)cc1", "note": "(centres undefined)", "protection from apoptosis": "-0.812% (inactive)"}
{"smiles": "CCN1CCN(C(c2cccnc2)c2cc(Cl)c3cccnc3c2O)CC1", "note": "(centres undefined)", "protection from apoptosis": "92.4% (active)"}
{"smiles": "O=C1NC(Cc2ccc(O)cc2)c2nc3ccc(Cl)cc3c(=O)n2-c2ccccc21", "note": "(centres undefined)", "protection from apoptosis": "-3.47% (inactive)"}
{"smiles": "CC(C)NC(=O)Nc1cccc2c1O[C@H](CN(C)S(=O)(=O)c1cccs1)[C@@H](C)CN([C@H](C)CO)C2=O", "protection from apoptosis": "-19% (inactive)"}
{"smiles": "CC(C)CC1NC(=O)c2cc(Cl)ccc2-n2c1nc1ccccc1c2=O", "note": "(centres undefined)", "protection from apoptosis": "-3.6% (inactive)"}
{"smiles": "COCCCNC(=O)CC1C[C@H](C(=O)N2CCCCC2)[C@@]2(CCc3ccccc3)c3[nH]c4ccccc4c3CCN2C1=O", "note": "(some centres undefined)", "protection from apoptosis": "-3.93% (inactive)"}
{"smiles": "CCOC(=O)[C@H]1[C@H]2COc3cc(OC)ccc3[C@@H]2N2C(=O)CN(Cc3ccc(Cl)cc3)C(=O)[C@@]12C", "protection from apoptosis": "-0.794% (inactive)"}
{"smiles": "Cc1oc2c(c1C(=O)N1CCOCC1)C(=O)c1ccccc1C2=O", "protection from apoptosis": "108% (active)"}
{"smiles": "CCOC(=O)C1=C(c2ccc(OC)cc2)C(=O)c2ccccc2C1=O", "protection from apoptosis": "130% (active)"}
{"smiles": "CC(=O)c1c(C)[nH]c(C(=O)COc2ccc3c(C)cc(=O)oc3c2)c1C", "protection from apoptosis": "-1.3% (inactive)"}
{"smiles": "CC(C)(C)OC(=O)C[C@H]1C/C=C\\C[C@@H](CC(=O)N[C@H](CO)Cc2ccccc2)C(=O)NC[C@@H](c2ccccc2)OC1=O", "protection from apoptosis": "6.61% (inactive)"}
{"smiles": "NC(=O)C1CCN(C(=O)c2ccc(F)c(S(=O)(=O)N3CCOCC3)c2)CC1", "protection from apoptosis": "0.339% (inactive)"}
{"smiles": "CCN1/C(=C\\c2ccc3ccccc3[n+]2CC)Sc2cc(C)ccc21", "protection from apoptosis": "106% (active)"}
{"smiles": "COc1ccc(C(=O)COC(=O)C(O)c2ccccc2)c(OC)c1", "note": "(centres undefined)", "protection from apoptosis": "-0.354% (inactive)"}
{"smiles": "COc1ccc(N(C(=O)c2cccnc2)S(=O)(=O)c2ccc3c(c2)n(C)c(=O)n3C)cc1", "protection from apoptosis": "-8.54% (inactive)"}
{"smiles": "COc1ccc(OCCCC(=O)Nc2cccc(S(=O)(=O)N3CCCCCC3)c2)cc1", "protection from apoptosis": "-3.4% (inactive)"}
{"smiles": "O=C(/C(=C/c1cccc(Cl)c1)c1nc2ccccc2[nH]1)c1ccccc1", "protection from apoptosis": "101% (active)"}
{"smiles": "O=Cc1cn(Cc2ccccc2)nc1-c1cccnc1", "protection from apoptosis": "0.63% (inactive)"}
{"smiles": "CCN(CC)c1ccc(/C=N/Nc2nc(C)cc(C)n2)c(O)c1", "protection from apoptosis": "81.7% (active)"}
{"smiles": "CCCCCCn1c(CN2CCCCC2)nc2c1c(=O)n(C)c(=O)n2C", "protection from apoptosis": "2.42% (inactive)"}
{"smiles": "C[C@@H]1CN([C@@H](C)CO)C(=O)c2cccc(NS(=O)(=O)c3ccc(F)cc3)c2O[C@H]1CN(C)C(=O)NC1CCCCC1", "protection from apoptosis": "-0.297% (inactive)"}
{"smiles": "COc1ccc(-c2nc3cnccn3c2NC2CCCCC2)cc1-c1cccc(Cl)c1", "protection from apoptosis": "-8.81% (inactive)"}
{"smiles": "O=C(O)c1ccc(N/N=C/c2cn(-c3ccccc3)nc2-c2cccs2)cc1", "protection from apoptosis": "-0.771% (inactive)"}
{"smiles": "CC(C)OCCCNc1ncnc2c1[nH]c1ccc(F)cc12", "protection from apoptosis": "104% (active)"}
{"smiles": "CCn1nc(C(=O)Nc2ccc(N3CCOCC3)cc2)c2ccccc2c1=O", "protection from apoptosis": "-0.317% (inactive)"}
{"smiles": "COC(=O)c1ccccc1NC(=S)NC(=O)c1ccccc1F", "protection from apoptosis": "1.17% (inactive)"}
{"smiles": "COc1ccc(NC(=O)N(C)C[C@H]2Oc3ccc(NC(=O)C4CC4)cc3C(=O)N([C@H](C)CO)C[C@@H]2C)cc1", "protection from apoptosis": "-3.33% (inactive)"}
{"smiles": "CCOC(=O)Cn1c(-c2cccnc2Cl)nc2ccccc21", "protection from apoptosis": "-2.69% (inactive)"}
{"smiles": "CN(C(=O)c1cccc(NC(=O)Cc2ccc([N+](=O)[O-])cc2)c1)C1CCC1", "protection from apoptosis": "-5.07% (inactive)"}
{"smiles": "C[C@H](CO)N1C[C@H](C)[C@@H](CN(C)C(=O)NC2CCCCC2)Oc2ccc(NC(=O)c3ccncc3)cc2C1=O", "protection from apoptosis": "-8.1% (inactive)"}
{"smiles": "O=C(COC(=O)COc1cccc(F)c1)NCC1CCCCC1", "protection from apoptosis": "-3.55% (inactive)"}
{"smiles": "Cc1nn(-c2ccccc2)c(C)c1NC(=O)COc1ccc(Cl)cc1Cl", "protection from apoptosis": "0.164% (inactive)"}
{"smiles": "Nc1nonc1-n1nnc(C(=O)N/N=C\\c2ccncc2)c1CN1CCCCC1", "protection from apoptosis": "-8.98% (inactive)"}
{"smiles": "COc1cc(OC)cc(C(=O)NNC(=O)Cc2cccs2)c1", "protection from apoptosis": "-2.67% (inactive)"}
{"smiles": "CCOC(=O)COc1ccc([N+](=O)[O-])cc1", "protection from apoptosis": "-8.02% (inactive)"}
{"smiles": "COc1cc(SC)ccc1C(=O)NNC(=O)C1COc2ccccc2O1", "note": "(centres undefined)", "protection from apoptosis": "-1.75% (inactive)"}
{"smiles": "N#Cc1cccc(NC(=O)C2CCCN(C(=O)c3ccc(Cl)cc3)C2)c1", "note": "(centres undefined)", "protection from apoptosis": "0.765% (inactive)"}
{"smiles": "CC(C#N)OC(=O)c1cccnc1SCC(=O)Nc1ccc2c(c1)OCO2", "note": "(centres undefined)", "protection from apoptosis": "3.24% (inactive)"}
{"smiles": "Cc1[nH]n(-c2ccccc2)c(=O)c1/C=N/NC(=O)c1ccoc1C", "protection from apoptosis": "107% (active)"}
{"smiles": "O=C(N[C@@H]1C/C=C\\C[C@@H](CC(=O)N(CCO)Cc2ccccc2)C(=O)N[C@H](Cc2ccccc2)COC1=O)OCC1c2ccccc2-c2ccccc21", "protection from apoptosis": "50.5% (inactive)"}
{"smiles": "COc1cc(NC(=O)c2cncc(-c3ccc(C#N)cc3)c2)cc(C(=O)Nc2cccc(C(F)(F)F)c2)c1", "protection from apoptosis": "23.5% (inactive)"}
